Measurements: article PMC4336329 (PLoS ONE, 2015)
Out of some 310,000 compounds screened, about 14,000 (4.5%) showed an effect of 50% or more. The effect is printed as a negative number. The list comes from a sample in which strong results are over-represented; it also holds similar structures and randomly drawn compounds.

Molecular target: human ether-à-go-go-related gene (hERG) potassium channel (human, UniProt Q12809)
Assay: primary screen, population patch clamp on CHO cells stably expressing hERG; higher = less effect of the substance
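Further: peak tail current of the secondary pulse compared with the same well before compound.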

human ether-à-go-go-related gene (hERG) potassium channel, sequence (Q12809 whole entry, looked up): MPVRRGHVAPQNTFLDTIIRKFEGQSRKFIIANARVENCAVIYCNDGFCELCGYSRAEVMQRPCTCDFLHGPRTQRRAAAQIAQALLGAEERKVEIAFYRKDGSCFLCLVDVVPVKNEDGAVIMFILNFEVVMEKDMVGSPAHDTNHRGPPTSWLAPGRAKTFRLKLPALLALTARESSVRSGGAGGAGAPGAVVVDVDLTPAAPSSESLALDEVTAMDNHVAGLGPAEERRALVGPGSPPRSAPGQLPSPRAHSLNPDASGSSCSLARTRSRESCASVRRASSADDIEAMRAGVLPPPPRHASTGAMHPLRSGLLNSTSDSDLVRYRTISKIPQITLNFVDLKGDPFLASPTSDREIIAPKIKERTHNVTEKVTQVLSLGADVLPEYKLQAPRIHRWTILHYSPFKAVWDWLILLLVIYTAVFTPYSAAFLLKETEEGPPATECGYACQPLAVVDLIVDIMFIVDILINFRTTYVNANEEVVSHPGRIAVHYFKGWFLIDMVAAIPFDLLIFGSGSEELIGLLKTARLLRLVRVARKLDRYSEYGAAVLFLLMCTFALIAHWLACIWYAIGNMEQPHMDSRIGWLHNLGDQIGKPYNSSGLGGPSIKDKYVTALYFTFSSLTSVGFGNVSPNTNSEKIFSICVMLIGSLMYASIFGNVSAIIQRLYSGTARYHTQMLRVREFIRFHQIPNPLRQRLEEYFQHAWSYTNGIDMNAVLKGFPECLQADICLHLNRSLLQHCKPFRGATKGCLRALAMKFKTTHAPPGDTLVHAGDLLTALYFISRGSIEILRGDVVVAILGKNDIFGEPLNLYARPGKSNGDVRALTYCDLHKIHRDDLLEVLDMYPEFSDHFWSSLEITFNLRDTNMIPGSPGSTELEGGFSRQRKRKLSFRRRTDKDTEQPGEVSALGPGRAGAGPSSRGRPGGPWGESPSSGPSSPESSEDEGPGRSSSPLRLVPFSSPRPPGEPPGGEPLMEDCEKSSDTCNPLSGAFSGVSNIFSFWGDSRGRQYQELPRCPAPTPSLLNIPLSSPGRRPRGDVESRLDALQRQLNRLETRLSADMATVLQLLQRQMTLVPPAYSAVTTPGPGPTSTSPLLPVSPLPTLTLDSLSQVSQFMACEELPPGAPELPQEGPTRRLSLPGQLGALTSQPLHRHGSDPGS

Structure (SMILES) | hERG current change (%, negative = inhibition) at 10uM
COc1ccc(C(=O)Nc2cc(-c3nn4c(C)nnc4s3)ccc2C)cc1 | -41.8%
O=C(c1cc(=O)c2cc(Cl)ccc2o1)N1CCN(Cc2ccccc2)CC1 | -70.8%
CCOC(=O)C[C@H]1c2ccccc2S(=O)(=O)N1C1CC1 | 5.78%
COc1ccc(CN2CCN(S(=O)(=O)c3ccc(F)cc3)CC2)cc1OC.O=C(O)C(=O)O | 7.33%
COCCN(Cc1cc2c(C)cc(C)cc2nc1Cl)C(=O)c1ccccc1F | 44.3%
COc1ccc(-n2c(SCC(=O)Nc3cc(C)on3)nc3c(c2=O)SCC3)cc1 | 12.1%
N#Cc1ccc(-c2ccc(Cl)cc2)nc1SCC(=O)c1cccc(Cl)c1 | 28.9%
CC1CCCCN1S(=O)(=O)c1ccc(C(=O)N(CCCN(C)C)c2nc3cc4c(cc3s2)OCO4)cc1.Cl (centres unmarked) | -81.1%
CCOC(=O)CNC(=O)C(=O)c1c(O)[nH]c2ccccc12 | 9.92%
COCCCNC(=O)CCc1c(C)nc2c(c(C)nn2-c2ccc(C)cc2)c1C | -7.71%
CCN(CCN1CCCC1)C(=O)C1CCC(=O)N(CCCN2CCOCC2)C1 (centres unmarked) | 12.8%
Cc1ccc(NC(=O)C(C)Sc2nc(-c3ccccc3)cc(=O)[nH]2)cc1 (centres unmarked) | 20.8%
COCCC(=O)N1CCCC(C(=O)c2ccccc2SC)C1 (centres unmarked) | 13.1%
COc1ccc(CN2C3CCCC2CC(NC(=O)Nc2ccccc2)C3)cc1 (centres unmarked) | -74.1%
CNC(=O)C(=O)NCCN1CCN(S(=O)(=O)c2ccc3ccccc3c2)CC1 | 29.3%
Cc1cc(N2CCN(C)CC2)nc2ccc(NC(=S)NC3CC3)cc12 | 3.2%
COc1ccc(OC)c(CNc2ccc3c(c2)nc(C)n3C)c1 | -68.4%
CCOC(=O)c1ccc(N=Cc2nc3ccccc3n2C)cc1 | 7.61%
CNC.Cc1cccn2c(NCC3CCCO3)c(C(C)C)nc12.Cl (centres unmarked) | -12.7%

Structure (SMILES) | hERG current change (%, negative = inhibition) at 10uM
CCCc1nc(SCC(N)=O)[nH]c(=O)c1CC | 7.34%
COCCCNC(=O)c1ccccc1Sc1ccc(NC(C)=O)nc1 | 25.8%
c1ccc(COc2ccc(OCCn3cncn3)cc2)cc1 | 4.65%
Cc1nc(/N=C(\N)NC(=O)NC2CCCCC2)nc2ccccc12 | -21%
Cn1c(=O)n(Cc2ccccc2)c(=O)c2c1nc1n2CCCN1CCc1ccccc1 | -26%
Cc1ccc(S(=O)(=O)N2CCN(C)CC2)c2nsnc12 | 24.1%
COc1ccc(CN2CCC(n3nccc3NC(=O)CCOc3ccccc3)CC2)cc1C | -68.7%
CCC1=Nc2cc(C(=O)NCc3ccco3)ccc2Sc2ccc(C)cc21 | -0.612%
CCCC12CN3CCN(CC(C3)/C1=N\NC(=O)c1ccccc1N)C2 | -4.19%
CCSc1nnc(-c2cccc(S(=O)(=O)N(CC)CC)c2)n1Cc1ccccc1 | -62.6%
C=CCn1cc(C(=O)c2cc(Br)ccc2O)cc(C#N)c1=O | -17.5%
N#CCC(=O)N1CCn2c1nc1ccccc12 | 17.2%
O=C(Nc1ccccc1N1CCN(C(=O)c2ccc(Cl)cc2)CC1)c1cccc(F)c1 | -78.9%
COc1ccc(NC(=O)COc2ccc(-c3nn(C)c(=O)c4ccccc34)cc2)cc1 | 18.2%
Cc1cc(C(=O)CSc2cccc[n+]2[O-])c(C)n1-c1ccc(Br)cc1 | -68.6%
C=CCSc1nccc(-c2nn(-c3ccc(C)cc3)ccc2=O)n1 | -8.82%
O=C(O)/C=C\C(=O)O.c1ccc2c(c1)CC1CNCc3cccc(c31)S2 (centres unmarked) | -49.5%
COc1ccc(/C=C/C(=O)OCC(=O)c2c(N)n(C)c(=O)n(C)c2=O)cc1 | 5.38%
CN1CCN(CP(=O)(N2CCOCC2)N2CCOCC2)CC1 | 1.13%

Structure (SMILES) | hERG current change (%, negative = inhibition) at 10uM
O=C(O)c1csc(Cc2ccccc2)n1 | 15.1%
CCOC(=O)c1c(CN(CC)CC)oc2ccc(OC)cc12 | -61.9%
CCOC(=O)c1c(CSc2ccccc2)n(C)c2cc(Br)c(OC)c(O)c12 | 16.2%
CN(C)CCC#CC(O)(c1ccccc1)c1ccccc1 | -32.1%
O=C(NCc1cccc(Cl)c1)c1cnccn1 | -9.28%
Cc1ccc(N2CC(C(=O)NCCN3CCOCC3)CC2=O)cc1 (centres unmarked) | 8.92%
COc1ccc(-c2csc(N(CCCN(C)C)C(=O)c3ccc(F)cc3)n2)cc1.Cl | -58.1%
CCn1ncc(Br)c1C(=O)Nc1ccc(Cl)cn1 | -7.49%
COc1ccc(-c2cc(C(F)(F)F)nc(N3CCOCC3)n2)cc1 | 18.9%
Cc1ccc(C)c(N(CC(=O)NC(C)(C)C)C(=O)CCC(=O)Nc2nccs2)c1 | 2.56%
CCN1C(=O)c2ccccc2Sc2ccc(C(=O)NCCCN3CCOCC3)cc21 | -17.8%
COc1ccc(CCNC(=O)c2c(N)n(CCN3CCOCC3)c3nc4ccccc4nc23)cc1OC | -8.6%
CCCS(=O)(=O)N1CCCC(C(=O)N2CCC3(CC2)OCCO3)C1 (centres unmarked) | 15.7%
c1ccc(CC2CCN(C3=Nc4cccc5cccc3c45)CC2)cc1 | -80%
CCN1CCC(NCCc2ccc(F)cc2)CC1 | -0.893%
CN(C)C1(CNC(=O)Nc2ccccc2)CCCCC1 | -3.27%
O=C(Nc1cccc(F)c1)c1ccc(S(=O)(=O)NCC2CCCO2)cc1 (centres unmarked) | -12.2%
Cc1cc(C(=O)N2CCN(c3cc(Cl)ccc3C)CC2)on1 | -58.7%
